The first assay concerns the target T1, ETS1 (UniProt P14921).
T1 sequence: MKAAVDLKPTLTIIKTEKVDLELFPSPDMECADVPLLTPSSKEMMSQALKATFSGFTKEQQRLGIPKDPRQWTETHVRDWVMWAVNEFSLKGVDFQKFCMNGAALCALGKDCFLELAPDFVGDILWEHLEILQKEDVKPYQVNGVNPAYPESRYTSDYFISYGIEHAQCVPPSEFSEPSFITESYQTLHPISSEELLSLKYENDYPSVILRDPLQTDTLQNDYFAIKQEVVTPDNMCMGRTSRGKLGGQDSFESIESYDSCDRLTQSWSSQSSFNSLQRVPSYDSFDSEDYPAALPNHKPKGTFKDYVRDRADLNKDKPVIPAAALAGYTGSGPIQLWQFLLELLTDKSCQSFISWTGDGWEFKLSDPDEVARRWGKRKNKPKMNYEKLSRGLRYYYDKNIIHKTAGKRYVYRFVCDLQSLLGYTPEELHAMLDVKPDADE
Briefly: ETS1 binding intensity (PBM fluorescence), ETS1 alone (arbitrary fluorescence units); higher = stronger binding. As to conditions: ETS1 concentration 1 nM; RUNX1 concentration 0 nM.
Chain of RUNX1 (Q01196 whole entry): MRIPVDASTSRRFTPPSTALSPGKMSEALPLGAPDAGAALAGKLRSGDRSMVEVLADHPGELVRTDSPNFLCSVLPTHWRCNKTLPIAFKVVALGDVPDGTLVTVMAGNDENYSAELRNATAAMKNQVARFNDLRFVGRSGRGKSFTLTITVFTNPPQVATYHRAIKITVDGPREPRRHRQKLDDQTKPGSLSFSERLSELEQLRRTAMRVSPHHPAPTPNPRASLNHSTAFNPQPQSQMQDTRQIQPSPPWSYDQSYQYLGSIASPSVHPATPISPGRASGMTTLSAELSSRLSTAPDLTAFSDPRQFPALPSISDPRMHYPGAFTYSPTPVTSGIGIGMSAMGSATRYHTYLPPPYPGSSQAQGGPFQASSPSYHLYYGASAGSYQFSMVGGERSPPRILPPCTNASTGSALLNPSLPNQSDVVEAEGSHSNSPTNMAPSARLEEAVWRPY
With GTCCCACGCGACTTCCTGCGGGAAACATGGCGGCAT, the ETS1 binding intensity stood at 1520.
CTTGCTTAACGCTTCCTGAGGGGTGGTTTGGGTTTT displayed an ETS1 binding intensity of 448.
Still for that read-out and setting: under CGAGCAGGAAGTGGCAAGATTTGATAGGCGGTCAGG stands 1970; under GCCGATGAGGAAGTGAGGGCCAACCACACTGCTCAG, 544; under TCATTTCCTCTGGTGTTATTGTGTTGTGGTTTTAAG, 417.
Sequence GCGAGACGCGGAAGAGGCTTGCGGTTGACCAAAGAA returned an ETS1 binding intensity of 407.
On the same count and under the same terms, the value for ACACAAACAGGAAGTGTTTGTGGTCCCTGCCTTTAG was 7210.
As for TGGGGCTAGGCTTCCGGGGCTCTGCGGTCCTCGGCC, the ETS1 binding intensity stood at 481.
Same read-out and setting: the value for CGAGGGAGCCGGAAAGATGGTGGTTACCAGATCTGC was 608; that for AACCCGGAAGTGGACACGGAGCTCGGCTGCGGCTCC was 1750.
CACCCAGTTTGAACTTCCTGGCGGTTTTGTTTACAC displayed an ETS1 binding intensity of 673.
The same measure, in the same setting: the value for CTTGTGCCTACATCCTGTAGCTGTGGTTTAGGGACG was 1420; that for TGATTAAAAACAGGATGTGGGTGAATAGTCATGCAT was 4810.
The same measure, in the same setting: the value for CAACTTCCGGGGCCGGTTGCCTGGCAACCGCAGGAG was 812; that for GCTTGTCTTCCGGTTTCGTCGCCGCCGCAGGCGCAC was 1730.
Same read-out and setting: the value for TCTCCTTTCAGGAAGCTGCACCCAAACCACCCTCAG was 606; that for GGGCAGCAGCAGACCGGAAACCACAGCCGACTAAGA was 10700; that for GAGTCTACAGCGGAAGCCACCACATGCCCCACCCCC was 4820.
CCCCTCTCTCCCACTTCCTGTGGTCTCAGTCTTTGT came in with an ETS1 binding intensity of 3360.
The same measure, in the same setting: under AGAGACAGCGGGCGGAAACCGCAGAAAAAGTTGAAA stands 1640.
The same measure, in the same setting: the value for AGGGACTTCCGGTGACCAGAGCACTAGCGCCGCAAA was 2160; that for GGAACAGGAAGCGGCAGAAATAGCAGCCACCGCGGC was 960.
For ACAGAGCAGGAAGCAGCCCTCACCACAGATGAAGCA, the ETS1 binding intensity stood at 686.
Still for that read-out and setting: under TTTTGCCCAACAGGATGTGGTTTCTAAAGCAGACGG stands 6620; under TTAGGCTCATGGGAAATGTGGTTTCTAAATCGCGGG, 494; under ACGTGATGGCAGTCTTCCTGCCCACAAGTTCTGGTC, 422.
On the same count and under the same terms, under TCCCTCCTTCCGCTCTGGTTTTGTGGTTGCTTGCTG stands 902.
Sequence CTGCGCGGCCGGAAGTCGGCGGTTTCCCAGACGACG showed an ETS1 binding intensity of 20800.
With GAAGCGGAAGTCGCTGAGGGGTGGTGAAGCGGTTGG, the ETS1 binding intensity worked out at 1930.
In turn, GACTTGGGGGAAGTGGCTTGGTTTGCGTGGTTTCTC had an ETS1 binding intensity of 433.
On the same count and under the same terms, the value for TTGAGGGGAAGGGGAGGAAGTGGTCATTGGAACTTG was 2530; that for TTATTTCCTCTTTTTTTTTTTTTTTTTGGTTTTGCT was 483; that for CCGCGCACCCGGAACTACCTCCCGACCCGCATCCCC was 562.
Still for that read-out and setting: under GAGGCAGGCGGATGTCAGTGTGGTTAGAGCACAGTG stands 1170; under CTGAGCCGGGACCGGAAGCCGCACCGCCCCCCGCGC, 18400.
GCCAGGGCAGGAAGTTGCTAACCGCCCCAGAGCAGG had an ETS1 binding intensity of 2840.
The same measure, in the same setting: the value for ATTACAGGAAGTATGTCCTCCTCTGCCTAACCACTG was 2270; that for AACAAACAGTAGGCAGGAAGTGGTTAAACCGAAAGG was 8580.
CCCACCCAGGAAGCCGTCCTAACCACAACAGCCCTC returned an ETS1 binding intensity of 514.
As to GTGCAGGGCCCGGAAGCTCAGTGTGGTTAAAGACAT, the ETS1 binding intensity amounted to 2010.

Another assay deals with RUNX1 (UniProt Q01196). Briefly: RUNX1 binding intensity (PBM fluorescence), RUNX1 alone (arbitrary fluorescence units); higher = stronger binding. As to conditions: RUNX1 concentration 2 nM; ETS1 concentration 0 nM. Here is the method:
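Cooperative gcPBM on 36-bp genomic probes with neighbouring ETS1 and RUNX1 sites. Recombinant human RUNX1 (2 nM) was incubated alone or with ETS1 (25 nM) and detected with anti-RUNX1 antibody plus Alexa488 secondary. Values are medians over 4 replicate spots; the RUNX1+ETS1 data were normalised to the RUNX1-only data. The probes sit in constant array flanks that are not printed.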
As for GTCCCACGCGACTTCCTGCGGGAAACATGGCGGCAT, the RUNX1 binding intensity came out at 771.
The same measure, in the same setting: under CTTGCTTAACGCTTCCTGAGGGGTGGTTTGGGTTTT stands 837.
The same measure, in the same setting: the value for CGAGCAGGAAGTGGCAAGATTTGATAGGCGGTCAGG was 739; that for GCCGATGAGGAAGTGAGGGCCAACCACACTGCTCAG was 878.
TCATTTCCTCTGGTGTTATTGTGTTGTGGTTTTAAG registered an RUNX1 binding intensity of 1580.
GCGAGACGCGGAAGAGGCTTGCGGTTGACCAAAGAA: the RUNX1 binding intensity amounted to 1830.
ACACAAACAGGAAGTGTTTGTGGTCCCTGCCTTTAG came in with an RUNX1 binding intensity of 748.
For TGGGGCTAGGCTTCCGGGGCTCTGCGGTCCTCGGCC, the RUNX1 binding intensity stood at 662.
On the same count and under the same terms, under CGAGGGAGCCGGAAAGATGGTGGTTACCAGATCTGC stands 766; under AACCCGGAAGTGGACACGGAGCTCGGCTGCGGCTCC, 705.
Sequence CACCCAGTTTGAACTTCCTGGCGGTTTTGTTTACAC gave an RUNX1 binding intensity of 972.
Same read-out and setting: the value for CTTGTGCCTACATCCTGTAGCTGTGGTTTAGGGACG was 887.
Same read-out and setting: under TGATTAAAAACAGGATGTGGGTGAATAGTCATGCAT stands 759; under CAACTTCCGGGGCCGGTTGCCTGGCAACCGCAGGAG, 965; under GCTTGTCTTCCGGTTTCGTCGCCGCCGCAGGCGCAC, 840.
Regarding TCTCCTTTCAGGAAGCTGCACCCAAACCACCCTCAG, the RUNX1 binding intensity amounted to 996.
On the same count and under the same terms, the value for GGGCAGCAGCAGACCGGAAACCACAGCCGACTAAGA was 1160; that for GAGTCTACAGCGGAAGCCACCACATGCCCCACCCCC was 904.
Same read-out and setting: under CCCCTCTCTCCCACTTCCTGTGGTCTCAGTCTTTGT stands 1500; under AGAGACAGCGGGCGGAAACCGCAGAAAAAGTTGAAA, 8270.
The same measure, in the same setting: under AGGGACTTCCGGTGACCAGAGCACTAGCGCCGCAAA stands 768; under GGAACAGGAAGCGGCAGAAATAGCAGCCACCGCGGC, 819.
Turning to ACAGAGCAGGAAGCAGCCCTCACCACAGATGAAGCA, the RUNX1 binding intensity came to 760.
The sequence TTTTGCCCAACAGGATGTGGTTTCTAAAGCAGACGG displayed an RUNX1 binding intensity of 1290.
TTAGGCTCATGGGAAATGTGGTTTCTAAATCGCGGG: the RUNX1 binding intensity is 912.
On to ACGTGATGGCAGTCTTCCTGCCCACAAGTTCTGGTC, for which the RUNX1 binding intensity turned out to be 1250.
The sequence TCCCTCCTTCCGCTCTGGTTTTGTGGTTGCTTGCTG registered an RUNX1 binding intensity of 1490.
Still for that read-out and setting: the value for CTGCGCGGCCGGAAGTCGGCGGTTTCCCAGACGACG was 759; that for GAAGCGGAAGTCGCTGAGGGGTGGTGAAGCGGTTGG was 710.
Still for that read-out and setting: the value for GACTTGGGGGAAGTGGCTTGGTTTGCGTGGTTTCTC was 952; that for TTGAGGGGAAGGGGAGGAAGTGGTCATTGGAACTTG was 776.
Same read-out and setting: the value for TTATTTCCTCTTTTTTTTTTTTTTTTTGGTTTTGCT was 1960; that for CCGCGCACCCGGAACTACCTCCCGACCCGCATCCCC was 1290; that for GAGGCAGGCGGATGTCAGTGTGGTTAGAGCACAGTG was 782.
Regarding CTGAGCCGGGACCGGAAGCCGCACCGCCCCCCGCGC, the RUNX1 binding intensity was 828.
Still for that read-out and setting: the value for GCCAGGGCAGGAAGTTGCTAACCGCCCCAGAGCAGG was 804; that for ATTACAGGAAGTATGTCCTCCTCTGCCTAACCACTG was 831; that for AACAAACAGTAGGCAGGAAGTGGTTAAACCGAAAGG was 897.
CCCACCCAGGAAGCCGTCCTAACCACAACAGCCCTC: the RUNX1 binding intensity was determined as 4100.
Same read-out and setting: the value for GTGCAGGGCCCGGAAGCTCAGTGTGGTTAAAGACAT was 805.

The values above are taken from the supplement of paper PMC10681739.
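Throughout, for RUNX1 binding intensity (PBM fluorescence), RUNX1 alone: Full-length recombinant human RUNX1 bound to double-stranded 36-bp genomic probes on a high-density microarray, scored as Alexa488 fluorescence per spot via anti-RUNX1 antibody, median of four replicate spots.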
